Source: PubChem BioAssay (Tox21)
Results filed as inconclusive are left out. Active and inactive are the calls of the source. Unless noted, calls follow the shape of the dose curve; as a rule, active = well fitted curve in the direction sought with a large enough effect in the repeat runs; inconclusive = weak or mixed curves; inactive = no such curve, though single readings can be large; an effect the other way counts as inactive or inconclusive.

Columns and labels:
[1] = qHTS assay for small molecules that induce genotoxicity in human embryonic kidney cells expressing luciferase-tagged ATAD5 (AID 651632); also: nearly all actives have a fitted effect of over 15% in size
How it was run: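 Luminescence read-out: after 16 hr compound exposure at 37C, ATAD5-luciferase HEK293T cells received Amplite, 30 min RT, then CCD imaging. A rise in signal marks genotoxic stress.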

[2] = qHTS assay for small molecules that induce genotoxicity in human embryonic kidney cells expressing luciferase-tagged ATAD5 - cell viability (AID 651634; calls by dose curve; also: nearly all actives have a fitted effect of over 25% in size)
How it was run: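 HEK293T ATAD5-luc cells, 2,000/well; compound 15.5 hr, 37C/5% CO2; CellTiter-Fluor 30 min, 37C; fluorescence read.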

[3] = qHTS assay for small molecule disruptors of the mitochondrial membrane potential - cell viability (AID 720634; calls by dose curve;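 also: human HepG2 liver cancer cells; series mostly up to about 83 µM; nearly all actives have a fitted effect of over 20% in size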)
How it was run: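 Luminescence from CellTiter-Glo (ATP content) gave viability in HepG2 cells, read in the same wells as the MMP dye assay after 1 hr compound exposure at 37 C.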

[4] = qHTS assay to test for compound auto fluorescence at 590 nm (red) in HepG2 cells (AID 720674)
How it was run: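 1 hr compound incubation on HepG2 cells, 37 C, 5% CO2; plate read ex 540 nm / em 590 nm; intensities reported as Rose Bengal sodium equivalents.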

[5] = qHTS assay to test for compound auto fluorescence at 535 nm (green) in HepG2 cells (AID 720675)
[6] = qHTS assay to test for compound auto fluorescence at 460 nm (blue) in HEK293 cells (AID 720678)
How it was run: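 After cell attachment (4-5 hr, 37C), compounds were pinned onto HEK293 monolayers in 10% dialyzed FBS medium. The blue channel (405/460 nm) was read following overnight culture. Equivalency was calculated against triamterene.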

[7] = qHTS assay to test for compound auto fluorescence at 590 nm (red) in HEK293 cells (AID 720679)
How it was run: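 Plates of HEK293 cells (10% dialyzed FBS) are treated with 23 nL compound or DMSO vehicle after a 4-5 hr attachment period, incubated overnight at 37C, and read for red fluorescence at 540/590nm.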

[8] = qHTS assay to test for compound auto fluorescence at 460 nm (blue) in HEK293 cell free culture (AID 720681)
How it was run: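 Blue fluorescence (Ex 405/Em 460 nm, triamterene-equivalent) was read immediately after pin transfer of compound or DMSO into medium (DMEM, 10% FBS) without cells.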

[9] = qHTS assay to test for compound auto fluorescence at 535 nm (green) in HEK293 cell free culture (AID 720682)
How it was run: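 Compounds were pin-transferred into cell-free DMEM with 10% FBS, and green fluorescence was read at excitation 485 nm and emission 535 nm. Intensities were expressed as fluorescein-equivalent values.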

[10] = qHTS assay to test for compound auto fluorescence at 590 nm (red) in HEK293 cell free culture (AID 720683)
How it was run: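 Red-channel autofluorescence of compounds in culture medium (DMEM, 10% FBS), no cells, measured at 540/590 nm. Rose Bengal sodium is the reference fluorophore for equivalence.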

[11] = qHTS assay to test for compound auto fluorescence at 590 nm (red) in HepG2 cell free culture (AID 720684)
How it was run: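 Cell-free; medium MEM + 10% FBS; compound or DMSO added by pintool; read Ex 540/Em 590 nm; Rose Bengal sodium as red reference fluorophore.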

[12] = qHTS assay to test for compound auto fluorescence at 460 nm (blue) in HepG2 cell free culture (AID 720685)
How it was run: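 Cell-free plates of MEM plus 10% FBS received 23 nL compound or DMSO vehicle; blue-channel (405/460 nm) intensity scored against triamterene as reference fluorophore.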

[13] = qHTS assay to test for compound auto fluorescence at 535 nm (green) in HepG2 cell free culture (AID 720686)
[14] = qHTS assay to test for compound auto fluorescence at 460 nm (blue) in HepG2 cells (AID 720687)
How it was run: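 Blue-channel autofluorescence (Ex/Em 405/460 nm, triamterene-equivalent) was measured after 1 hr compound exposure at 37 C, 5% CO2. Cells were HepG2, plated overnight at 37 C in MEM plus 10% FBS.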

[15] = target: Glucocorticoid receptor (Homo sapiens) (UniProt P04150); experiment: qHTS assay to identify small molecule agonists of the glucocorticoid receptor (GR) signaling pathway (AID 720691; active = well fitted activation curve with a large enough effect in the signal ratio in the repeat runs, not every such curve was filed as active; the % refers to the signal ratio)
Sequence of Glucocorticoid receptor (Homo sapiens) (P04150 whole entry, looked up): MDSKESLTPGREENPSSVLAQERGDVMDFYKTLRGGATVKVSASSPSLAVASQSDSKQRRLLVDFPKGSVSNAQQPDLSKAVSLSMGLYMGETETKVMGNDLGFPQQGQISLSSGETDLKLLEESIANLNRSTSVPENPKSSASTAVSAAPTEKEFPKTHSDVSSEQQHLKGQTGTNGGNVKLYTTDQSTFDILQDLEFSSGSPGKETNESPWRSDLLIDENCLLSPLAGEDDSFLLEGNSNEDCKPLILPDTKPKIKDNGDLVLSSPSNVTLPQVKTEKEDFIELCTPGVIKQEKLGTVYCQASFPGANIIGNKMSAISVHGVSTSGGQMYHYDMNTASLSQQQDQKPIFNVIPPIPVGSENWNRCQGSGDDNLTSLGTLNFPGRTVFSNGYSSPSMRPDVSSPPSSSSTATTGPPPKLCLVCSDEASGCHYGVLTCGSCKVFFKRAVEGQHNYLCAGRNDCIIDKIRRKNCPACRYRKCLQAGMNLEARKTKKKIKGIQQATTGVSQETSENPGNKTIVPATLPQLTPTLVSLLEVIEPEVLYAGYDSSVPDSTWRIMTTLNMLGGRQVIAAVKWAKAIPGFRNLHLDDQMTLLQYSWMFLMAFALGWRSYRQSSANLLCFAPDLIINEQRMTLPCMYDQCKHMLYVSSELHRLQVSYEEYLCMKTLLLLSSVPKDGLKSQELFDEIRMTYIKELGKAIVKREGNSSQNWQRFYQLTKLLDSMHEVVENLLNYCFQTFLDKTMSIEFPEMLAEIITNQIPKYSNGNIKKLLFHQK
How it was run: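 HeLa GR-bla reporter line; cells pre-incubated 4 h, compound in DMSO 18 h at 37 C; LiveBLAzer B/G FRET substrate 2 h RT; fluorescence intensity read-out.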

[16] = qHTS assay for small molecule agonists of the p53 signaling pathway - cell viability (AID 651633; calls by dose curve;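 also: p53RE-bla HCT reporter cells with a stable beta-lactamase p53 reporter; series mostly up to about 83 µM; nearly all actives have a fitted effect of over 30% in size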)
How it was run: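 Viability counter-read: CellTiter-Glo luminescence (30 min, room temperature) in the same p53RE-bla plates. These plates had been exposed to compounds for 16 h at 37 C.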

[17] = qHTS assay for small molecule disruptors of the mitochondrial membrane potential (AID 720635)
How it was run: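 Mitochondrial membrane potential tracked with Mito-MPS dye, red aggregates (ex 540/em 590 nm) against green monomers (ex 490/em 535 nm). Compound treatment 1 hr at 37C, dye 30 min in HepG2.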

[18] = qHTS assay to test for compound auto fluorescence at 535 nm (green) in HEK293 cells (AID 720680)
[19] = target: Glucocorticoid receptor (Homo sapiens) (UniProt P04150); experiment: qHTS assay to identify small molecule antagonists of the glucocorticoid receptor (GR) signaling pathway (AID 720692; active = well fitted inhibition curve with a large enough effect in the signal ratio in the repeat runs, not every such curve was filed as active; the % refers to the signal ratio)
How it was run: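 Read-out: beta-lactamase FRET substrate fluorescence, 2 h at room temperature, in HeLa cells stably carrying a GRE-driven bla reporter. Compounds were co-incubated with 5 nM dexamethasone agonist (final) for 18 h at 37 C.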

Measured: Potency

CC(C)(C)C1CCCCC1=O (stereo not given)
not listed: [16] | [17] | [18] | [19]
inactive: all other assays above

CNCCC(Oc1ccccc1OC)c1ccccc1 (stereo not given)
not listed: [1] | [15] | [19]
inactive: all other assays above

CCOC(=O)COc1ccc2c(c1)CC(NCC(O)c1cccc(Cl)c1)CC2 (stereo not given)
not listed: [15] | [16] | [17] | [19]
inactive: all other assays above

COc1ccc(Nc2ccc(OC)cc2)cc1
not listed: [1] | [2] | [16] | [17]
inactive: all other assays above

O=c1[nH]c(=O)n([C@H]2C[C@H](O)[C@@H](CO)O2)cc1C(F)(F)F
not listed: [1] | [16] | [17] | [19]
inactive: all other assays above

CCCCCCCCCCCCCCCCOP(=O)([O-])OCC[N+](C)(C)C
not listed: [1] | [12] | [16] | [17] | [18] | [19]
inactive: all other assays above

NC1=NCC2c3ccccc3Cc3ccccc3N12 (stereo not given)
not listed: [1] | [12] | [16]
inactive: all other assays above

N#Cc1ccc(C(c2ccc(C#N)cc2)n2cncn2)cc1
not listed: [1]
inactive: all other assays above

Cc1c[nH]c(=S)[nH]c1=O
not listed: [15] | [16] | [17] | [19]
inactive: all other assays above

CCCCCCCCCCCCOCCOS(=O)(=O)O
not listed: [15] | [16] | [17] | [19]
inactive: all other assays above

Oc1ccccc1F
not listed: [1] | [16]
inactive: all other assays above

O=C(O)[C@@H](O)[C@H](O)[C@H](O)[C@@H](O)C(=O)O
not listed: [1] | [15] | [18] | [19]
inactive: all other assays above

CN1CCN(C2=Nc3cc(F)ccc3Cc3ccccc32)CC1
not listed: [12] | [16] | [17]
inactive: all other assays above

O=C(Cl)c1cccc([N+](=O)[O-])c1
not listed: [1] | [2]
inactive: all other assays above

CN1[C@@H]2CC[C@H]1CC(OC(=O)c1c[nH]c3ccccc13)C2 (stereo not given in full)
not listed: [1] | [15] | [19]
inactive: all other assays above

CN(CCCN1c2ccccc2CCc2ccccc21)CC(=O)c1ccc(Cl)cc1
not listed: [1] | [12] | [17] | [18] | [19]
inactive: all other assays above

CN1C(=O)CC(c2ccccc2)C1=O (stereo not given)
not listed: [16] | [17]
inactive: all other assays above
